From PubChem BioAssay come the findings set out here.

The structures appear in SMILES notation. A number with no mark means an inactive call. For some assays here: Entries with a potency or affinity are not part of this list. Calls of active or inactive are those of the source. Unless noted, no rule for the calls is given here.

A short description of experiment [1]: antimalarial activity against Dd2 strain (AID 2302;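 active = growth inhibition above 50% at the single 2 µM test dose, taken to imply half-maximal potency below 2 µM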;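 also: 0% = DMSO untreated growth and 100% = chloroquine plus artemisinin killed control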). The settings on record: P. falciparum Dd2 in RBCs, LDH growth readout, 72 h; at 2 µM; stronger effect = higher value.
Experiment [2] in a line: HepG2 cytotoxicity, primary screen, cytotoxicity control for P. falciparum antimalarial project, cell-based, ATP luminescence (AID 2303;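 active = inhibition above 50%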;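 also: 0% = DMSO wells and 100% = digitonin-killed cells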). The conditions noted are these: HepG2 viability, 24-48 h, at 10 µM, stronger effect = higher value.
Experiment [3] deals with L-lactate dehydrogenase (Plasmodium falciparum (isolate CDC / Honduras)) (UniProt Q27743). Briefly: PfLDH activity inhibition – cell lysate, 3D7 strain, counter-screen for P. falciparum growth inhibition project (AID 2304).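 Also: 0% = vehicle and 100% = reference inhibitor.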 The settings on record: P. falciparum 3D7 crude extract, LDH APAD/NBT absorbance; at 2 µM; stronger effect = higher value.
Sequence of L-lactate dehydrogenase (Plasmodium falciparum (isolate CDC / Honduras)) (Q27743 whole entry, looked up): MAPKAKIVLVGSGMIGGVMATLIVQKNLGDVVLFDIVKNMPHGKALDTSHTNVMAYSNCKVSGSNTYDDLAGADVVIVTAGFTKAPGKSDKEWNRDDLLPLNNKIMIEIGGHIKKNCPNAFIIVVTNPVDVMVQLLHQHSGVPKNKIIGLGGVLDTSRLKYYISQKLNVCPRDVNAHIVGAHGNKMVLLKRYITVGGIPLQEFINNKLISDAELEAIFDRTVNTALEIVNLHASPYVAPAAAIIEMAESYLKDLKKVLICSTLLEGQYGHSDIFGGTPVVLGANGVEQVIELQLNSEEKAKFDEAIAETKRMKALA
A short description of experiment [4]: inhibition of 3D7 malaria parasite growth – strain 3D7 (AID 2306).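 Also: 0% = DMSO wells and 100% = chloroquine plus artemisinin control wells.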 The conditions noted are these: P. falciparum 3D7 erythrocytic growth, LDH absorbance, 72 h; at 2 µM; stronger effect = higher value.
In experiment [5] the target is Calcium-dependent protein kinase 1 (Plasmodium falciparum (isolate 3D7)) (UniProt P62344). Briefly: PfCDPK1 kinase inhibitors, biochemical, TCAMS library (AID 1159585; cut-off not given, nearly all actives have IC50 up to about 0.98 µM;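 also: inhibitors leave more ATP so luminescence rises with inhibition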). The conditions noted are these: recombinant PfCDPK1, Kinase-Glo ATP depletion luminescence.
Sequence of Calcium-dependent protein kinase 1 (Plasmodium falciparum (isolate 3D7)) (P62344 whole entry, looked up): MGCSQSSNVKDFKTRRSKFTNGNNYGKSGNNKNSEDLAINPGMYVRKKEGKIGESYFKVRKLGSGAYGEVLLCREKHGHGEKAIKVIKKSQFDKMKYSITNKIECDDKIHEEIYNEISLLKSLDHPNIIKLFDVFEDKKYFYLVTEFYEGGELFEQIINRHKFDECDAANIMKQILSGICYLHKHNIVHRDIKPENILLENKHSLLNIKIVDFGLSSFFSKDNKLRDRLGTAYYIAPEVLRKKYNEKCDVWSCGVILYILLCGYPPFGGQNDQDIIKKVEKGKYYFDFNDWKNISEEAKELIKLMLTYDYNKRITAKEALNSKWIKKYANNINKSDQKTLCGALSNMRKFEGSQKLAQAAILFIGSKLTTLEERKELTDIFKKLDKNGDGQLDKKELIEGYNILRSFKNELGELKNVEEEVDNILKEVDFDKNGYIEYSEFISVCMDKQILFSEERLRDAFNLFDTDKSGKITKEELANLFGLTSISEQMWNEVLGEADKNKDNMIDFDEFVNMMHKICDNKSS
Experiment [6] concerns the target Plasmodium falciparum protein kinase 6 (PK6, PF3D7_1337100) (UniProt Q8IDW1). Description: PfPK6 kinase inhibitors, biochemical, TCAMS library (AID 1159586). The settings on record: recombinant PfPK6, Kinase-Glo ATP depletion luminescence.
In experiment [7] the target is Protein kinase 7 (PK7), Plasmodium falciparum 3D7 (PF3D7_0213400) (UniProt Q7YTF7). Briefly: inhibition of Plasmodium PK7 catalytic activity – biochemical, TCAMS antimalarial set, Kinase-Glo luminescence (AID 1159587). The conditions noted are these: recombinant PfPK7, Kinase-Glo ATP depletion luminescence.
Sequence of Protein kinase 7 (PK7), Plasmodium falciparum 3D7 (PF3D7_0213400) (Q7YTF7 1-343): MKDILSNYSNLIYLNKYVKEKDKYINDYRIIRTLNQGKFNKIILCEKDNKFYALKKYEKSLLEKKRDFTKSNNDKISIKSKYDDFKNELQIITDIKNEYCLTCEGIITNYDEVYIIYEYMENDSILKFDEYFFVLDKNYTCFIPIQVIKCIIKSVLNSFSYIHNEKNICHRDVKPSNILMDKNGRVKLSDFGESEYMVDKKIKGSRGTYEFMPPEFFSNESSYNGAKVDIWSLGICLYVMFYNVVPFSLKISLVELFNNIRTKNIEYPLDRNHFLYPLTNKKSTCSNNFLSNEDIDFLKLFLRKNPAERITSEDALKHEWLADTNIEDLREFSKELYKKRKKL
The target in experiment [8] is Calcium-dependent protein kinase 4 (Plasmodium falciparum (isolate 3D7)) (UniProt Q8IBS5). Description: PfCDPK4 kinase inhibitors, biochemical, TCAMS library (AID 1159588; cut-off not given, nearly all actives have IC50 up to about 0.91 µM). The conditions noted are these: recombinant PfCDPK4, Kinase-Glo ATP depletion luminescence.
Sequence of Calcium-dependent protein kinase 4 (Plasmodium falciparum (isolate 3D7)) (Q8IBS5 whole entry, looked up): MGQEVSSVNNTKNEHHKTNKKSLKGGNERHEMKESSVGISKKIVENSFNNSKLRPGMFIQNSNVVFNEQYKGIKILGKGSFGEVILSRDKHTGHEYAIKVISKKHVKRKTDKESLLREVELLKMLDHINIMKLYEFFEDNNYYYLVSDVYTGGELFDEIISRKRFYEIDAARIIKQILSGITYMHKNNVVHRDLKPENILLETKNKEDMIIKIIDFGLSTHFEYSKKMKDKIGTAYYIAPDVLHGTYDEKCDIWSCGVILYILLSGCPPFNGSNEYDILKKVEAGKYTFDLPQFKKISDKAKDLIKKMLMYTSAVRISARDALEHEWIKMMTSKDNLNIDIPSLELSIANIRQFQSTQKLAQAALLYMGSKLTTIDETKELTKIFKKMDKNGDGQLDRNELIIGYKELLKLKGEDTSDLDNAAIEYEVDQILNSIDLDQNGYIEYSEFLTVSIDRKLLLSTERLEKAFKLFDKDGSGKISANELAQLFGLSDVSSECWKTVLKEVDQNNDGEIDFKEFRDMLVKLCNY

Sequence of Plasmodium falciparum protein kinase 6 (PK6, PF3D7_1337100) (Q8IDW1 1-305): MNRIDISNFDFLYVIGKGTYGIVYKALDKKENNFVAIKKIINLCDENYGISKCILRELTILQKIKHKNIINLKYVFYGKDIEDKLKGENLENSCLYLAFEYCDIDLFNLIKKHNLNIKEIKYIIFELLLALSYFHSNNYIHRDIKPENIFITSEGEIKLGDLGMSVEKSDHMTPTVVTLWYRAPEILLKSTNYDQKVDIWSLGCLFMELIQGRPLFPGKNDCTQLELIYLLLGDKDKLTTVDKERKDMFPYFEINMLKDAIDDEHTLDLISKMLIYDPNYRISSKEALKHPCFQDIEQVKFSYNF

For the compound `O=C(C=CC(=O)N1CCCCC1)NCc1ccccc1`, the values for the growth inhibition in experiment [1] and in experiment [4] were -3% and 100% (active), respectively. Also, the inhibition was 6% in experiment [2] and -2% in experiment [3]. The outcome in experiment [5], in experiment [6], in experiment [7] and in experiment [8] was inactive.
With `Fc1cccc(COc2ccc(Nc3ncnc4sc(C#CCNC5CCC5)cc34)cc2Cl)c1`, the growth inhibition in experiment [1] was 73% (active); in experiment [4], 100% (active). In addition, the figures for the inhibition in experiment [2] and in experiment [3] were 15% and 9%, respectively. Also, the result in experiment [5], in experiment [6], in experiment [7] and in experiment [8] was inactive.
As to `N#Cc1ccccc1Sc1ccccc1C(=O)Nc1ccc2ccccc2n1`, the growth inhibition in experiment [1] was 85% (active); in experiment [4], 92% (active). The inhibition in experiment [2] is -3%; in experiment [3] it was 0%. Moreover, the result in experiment [5], in experiment [6], in experiment [7] and in experiment [8] was inactive.
Consider `O=C(NCCCCN1CCC(c2ccc3c(c2OCc2ccccn2)CCCC3)CC1)c1ccc(NC(=O)c2ccc(Cl)cc2)cc1`, for which the growth inhibition in experiment [1] was 70% (active); in experiment [4] it was 101% (active). For the same compound, the inhibition in experiment [2] is 31%; in experiment [3], -3%. For the same compound, the result in experiment [5], in experiment [6], in experiment [7] and in experiment [8] was inactive.
With `O=C(NCc1cccnc1)C(c1cc2ccccc2o1)N1CCN(C(c2ccccc2)c2ccccc2)CC1` (configuration not stated), the figures for the growth inhibition in experiment [1] and in experiment [4] were 81% (active) and 95% (active), respectively. In addition, the inhibition is 12% in experiment [2] and 6% in experiment [3]. For the same compound, the result in experiment [5], in experiment [6], in experiment [7] and in experiment [8] was inactive.
For `CC(C)CCN1CCCN(Cc2ccc(C(=O)NCc3ccc(Cl)cc3)cc2)CC1`, the growth inhibition in experiment [1] is -4%; in experiment [4], 84% (active). Also, the results for the inhibition in experiment [2] and in experiment [3] were 16% and 1%, respectively. Besides, the result in experiment [5], in experiment [6], in experiment [7] and in experiment [8] was inactive.
As to `Cc1onc(-c2c(Cl)cccc2Cl)c1C(=O)N1CCc2cc3nccc(N4CCN5CCC[C@H]5C4)c3cc21`, the figures for the growth inhibition in experiment [1] and in experiment [4] were 58% (active) and 101% (active), respectively. The values for the inhibition in experiment [2] and in experiment [3] were 3% and -5%, respectively. The outcome in experiment [5], in experiment [6], in experiment [7] and in experiment [8] was inactive.
For the compound `CCN(CC)CCN(Cc1ccc(-c2ccc(C(F)(F)F)cc2)cc1)C(=O)Cn1c(CCc2cccc(F)c2F)nc(=O)c2cc(C)ccc21`, the growth inhibition in experiment [1] is 43%; in experiment [4], 95% (active). In addition, the inhibition is 19% in experiment [2] and 0% in experiment [3]. Further, the result in experiment [5], in experiment [6], in experiment [7] and in experiment [8] was inactive.
For the compound `Cc1ccc2c(c1)c(-c1ccccc1)c(-c1ccccc1)n2CC(O)CN1CCN(CC=Cc2ccccc2)CC1` (configuration not stated), the growth inhibition in experiment [1] and in experiment [4] was 98% (active) each time. Also, the inhibition was 0% in experiment [2] and 6% in experiment [3]. In addition, the result in experiment [5], in experiment [6], in experiment [7] and in experiment [8] was inactive.
Turning to `CC1CCCCN1Cc1cccc(-c2c[nH]c3nc(NC4CCCC4)ncc23)c1` (configuration not stated), the growth inhibition was 14% in experiment [1] and 93% (active) in experiment [4]. For the same compound, the inhibition in experiment [2] is -1%; in experiment [3] it was -2%. Also, the outcome in experiment [5], in experiment [6], in experiment [7] and in experiment [8] was inactive.
As to `Cc1ccc(CNC(=O)[C@H](CCCN)Nc2cc(C)nc(NCC3CCCCC3)n2)cc1`, the growth inhibition in experiment [1] was -2%; in experiment [4], 90% (active). Also, the inhibition in experiment [2] was 1%; in experiment [3], 0%. The result in experiment [5], in experiment [6], in experiment [7] and in experiment [8] was inactive.
For `N#Cc1ccc(-c2ccc(C(=O)NC3CCN(CCN4CCC(c5cn(CCO)c6ccccc56)CC4)CC3)cc2)cc1`, the growth inhibition is 79% (active) in experiment [1] and 100% (active) in experiment [4]. Besides, the inhibition is 30% in experiment [2] and -2% in experiment [3]. Also, the result in experiment [5], in experiment [6], in experiment [7] and in experiment [8] was inactive.
For the compound `CCc1ccc(C2CCN(CCCCNC(=O)c3ccc(NC(=O)c4ccc(Cl)cc4)cc3)CC2)c(OC(C)=O)c1`, the growth inhibition in experiment [1] is 100% (active); in experiment [4], 91% (active). In addition, the inhibition in experiment [2] is 48%; in experiment [3] it was 0%. The outcome in experiment [5], in experiment [6], in experiment [7] and in experiment [8] was inactive.
As for `COc1ccc2nccc([C@@H](O)CN3CCC(NC(=O)c4ccc(CN5CCN(c6cccc(C)c6)CC5C)cc4)CC3)c2c1` (some centres not stated), the growth inhibition in experiment [1] is 86% (active); in experiment [4], 97% (active). Further, the figures for the inhibition in experiment [2] and in experiment [3] were 50% (active) and 4%, respectively. The outcome in experiment [5], in experiment [6], in experiment [7] and in experiment [8] was inactive.
With `CC1(C)N=C(N)N=C(N)N1OCCCCCCOc1ccc(Cl)c2ccccc12`, the values for the growth inhibition in experiment [1] and in experiment [4] were 94% (active) and 91% (active), respectively. Moreover, the inhibition in experiment [2] is 62% (active); in experiment [3], 1%. The outcome in experiment [5], in experiment [6], in experiment [7] and in experiment [8] was inactive.
In the case of `COc1ccc2nccc([C@@H](O)CN3CCC(NC(=O)/C=C/c4cccc(C)c4)CC3)c2c1`, the figures for the growth inhibition in experiment [1] and in experiment [4] were 28% and 84% (active), respectively. The results for the inhibition in experiment [2] and in experiment [3] were 16% and -2%, respectively. In addition, the outcome in experiment [5], in experiment [6], in experiment [7] and in experiment [8] was inactive.
Regarding `C[C@H](Cc1ccc(OCCCCCCOc2ccc(C[C@@H](C)N[C@H](C)c3ccccc3)cc2)cc1)NC[C@H](O)c1cccc(Cl)c1`, the values for the growth inhibition in experiment [1] and in experiment [4] were 98% (active) and 99% (active), respectively. The values for the inhibition in experiment [2] and in experiment [3] were 99% (active) and -4%, respectively. Besides, the outcome in experiment [5], in experiment [6], in experiment [7] and in experiment [8] was inactive.
As to `Nc1nc(Nc2cccc(O)c2)nc2ccccc12`, the values for the growth inhibition in experiment [1] and in experiment [4] were 79% (active) and 96% (active), respectively. Moreover, the inhibition was 25% in experiment [2] and 4% in experiment [3]. In addition, the result in experiment [5], in experiment [6], in experiment [7] and in experiment [8] was inactive.
Turning to `CC(CN(C)C)C(=O)Nc1cccc(-c2ccc(-c3nc4ccc(F)cc4[nH]3)s2)c1` (configuration not stated), the growth inhibition in experiment [1] was 99% (active); in experiment [4], 100% (active). The inhibition was 3% in experiment [2] and -6% in experiment [3]. Also, the outcome in experiment [5], in experiment [6], in experiment [7] and in experiment [8] was inactive.
